# The supplement of paper PMC11732987, “Enantioselective OTUD7B fragment discovery through chemoproteomics screening and high-throughput optimisation” (Communications Chemistry, 2025)
# A number with no mark means an inactive call.
# How the values were obtained:
# Assay in all cases: log2 ratio of Biotin-Ahx-Ub-VS probe labelling (fragment/DMSO); higher = less target engagement (more negative = stronger competition), active = hit call of the paper (q ≤ 0.05, log2 ratio ≤ -1)
# Conditions in all cases: compound concentration: 200 uM; treatment time: 3 h
# [1] = molecular target: T1, OTUD6B (UniProt Q8N6M0)
# T1 sequence (whole entry): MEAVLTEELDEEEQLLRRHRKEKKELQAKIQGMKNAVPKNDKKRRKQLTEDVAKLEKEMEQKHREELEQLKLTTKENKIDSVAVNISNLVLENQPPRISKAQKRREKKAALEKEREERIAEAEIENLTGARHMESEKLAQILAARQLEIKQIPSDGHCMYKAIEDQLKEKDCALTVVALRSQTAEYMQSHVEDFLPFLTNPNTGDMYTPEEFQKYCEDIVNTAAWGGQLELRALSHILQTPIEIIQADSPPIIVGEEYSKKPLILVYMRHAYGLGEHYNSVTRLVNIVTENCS
# How it was run: (§1)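 Global-median-normalised Spectronaut label-free quantities were compared by unpaired t-test, and values are average log2 ratios of fragment over vehicle. Only proteins with ≥2 unique peptides were used. HEK293T lysate (495 µg per sample) was treated in triplicate with fragment at 200 µM or vehicle for 3 h and then with Biotin-Ahx-Ub-VS at 0.5 µM final for 1 h. Labelled DUBs were then NeutrAvidin-enriched, digested with LysC and trypsin, and run by diaPASEF LC-MS/MS.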
# [2] = molecular target: T2, OTUD7B (UniProt Q6GQQ9)
# T2 sequence (whole entry): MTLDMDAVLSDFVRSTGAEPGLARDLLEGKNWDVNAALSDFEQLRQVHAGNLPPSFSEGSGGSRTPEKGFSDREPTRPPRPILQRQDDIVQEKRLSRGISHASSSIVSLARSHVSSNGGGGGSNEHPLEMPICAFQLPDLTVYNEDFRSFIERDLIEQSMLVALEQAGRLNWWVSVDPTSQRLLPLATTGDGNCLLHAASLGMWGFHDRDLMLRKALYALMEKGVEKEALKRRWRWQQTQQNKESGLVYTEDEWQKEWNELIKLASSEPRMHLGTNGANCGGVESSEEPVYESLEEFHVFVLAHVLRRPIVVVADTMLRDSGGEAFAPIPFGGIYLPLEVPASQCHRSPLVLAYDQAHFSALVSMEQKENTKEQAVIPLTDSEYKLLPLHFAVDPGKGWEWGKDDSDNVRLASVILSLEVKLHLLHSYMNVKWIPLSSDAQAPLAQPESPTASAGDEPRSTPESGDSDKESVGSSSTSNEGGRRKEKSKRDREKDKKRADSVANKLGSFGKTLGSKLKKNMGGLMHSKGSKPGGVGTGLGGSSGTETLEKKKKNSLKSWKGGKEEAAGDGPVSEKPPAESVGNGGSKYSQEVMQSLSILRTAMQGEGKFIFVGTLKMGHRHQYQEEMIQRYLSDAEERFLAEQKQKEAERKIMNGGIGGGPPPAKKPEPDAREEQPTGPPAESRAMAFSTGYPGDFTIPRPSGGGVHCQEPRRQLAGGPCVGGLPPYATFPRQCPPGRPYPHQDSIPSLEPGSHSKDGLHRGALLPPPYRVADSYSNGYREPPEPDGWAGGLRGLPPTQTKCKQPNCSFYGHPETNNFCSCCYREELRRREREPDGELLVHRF
# How it was run: as §1
# [3] = molecular target: PRPF8 (UniProt Q6P2Q9)
# How it was run: as §1
# [4] = molecular target: T3, PSMD7 (UniProt P51665)
# T3 sequence (whole entry): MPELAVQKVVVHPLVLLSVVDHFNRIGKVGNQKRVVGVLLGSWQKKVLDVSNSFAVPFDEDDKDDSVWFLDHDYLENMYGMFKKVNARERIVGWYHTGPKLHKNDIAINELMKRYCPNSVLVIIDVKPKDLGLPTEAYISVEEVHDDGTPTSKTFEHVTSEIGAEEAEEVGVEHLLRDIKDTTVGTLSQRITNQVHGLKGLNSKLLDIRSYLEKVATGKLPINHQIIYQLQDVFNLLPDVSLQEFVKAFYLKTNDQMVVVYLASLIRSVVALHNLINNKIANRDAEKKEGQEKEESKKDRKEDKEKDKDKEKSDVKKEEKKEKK
# How it was run: as §1
# [5] = molecular target: UCHL1 (UniProt P09936)
# Sequence of UCHL1 (P09936 whole entry, looked up): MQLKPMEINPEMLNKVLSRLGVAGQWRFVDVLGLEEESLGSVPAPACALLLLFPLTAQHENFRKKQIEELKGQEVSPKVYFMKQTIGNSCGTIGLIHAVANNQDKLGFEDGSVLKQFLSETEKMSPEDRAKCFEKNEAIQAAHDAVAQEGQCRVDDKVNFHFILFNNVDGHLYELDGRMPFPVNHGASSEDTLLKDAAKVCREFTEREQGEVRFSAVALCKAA
# How it was run: as §1
# [6] = molecular target: T4, UCHL3 (UniProt P15374)
# T4 sequence (whole entry): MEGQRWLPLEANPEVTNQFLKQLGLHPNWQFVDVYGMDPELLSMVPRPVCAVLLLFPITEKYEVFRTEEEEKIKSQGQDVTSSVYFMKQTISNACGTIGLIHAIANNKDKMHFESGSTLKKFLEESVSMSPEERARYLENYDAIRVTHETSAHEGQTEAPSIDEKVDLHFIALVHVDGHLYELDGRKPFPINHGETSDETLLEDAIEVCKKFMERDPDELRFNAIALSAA
# How it was run: as §1
# [7] = molecular target: T5, UCHL5 (UniProt Q9Y5K5)
# T5 sequence (whole entry): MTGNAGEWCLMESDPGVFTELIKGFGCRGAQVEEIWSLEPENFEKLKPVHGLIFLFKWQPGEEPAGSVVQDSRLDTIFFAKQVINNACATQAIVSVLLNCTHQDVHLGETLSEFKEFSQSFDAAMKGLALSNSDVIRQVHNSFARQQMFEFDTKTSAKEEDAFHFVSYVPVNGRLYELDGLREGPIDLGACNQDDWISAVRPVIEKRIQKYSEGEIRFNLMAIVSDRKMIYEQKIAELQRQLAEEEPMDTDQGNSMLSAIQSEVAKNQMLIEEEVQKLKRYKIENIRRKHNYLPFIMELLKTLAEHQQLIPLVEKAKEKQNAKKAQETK
# How it was run: as §1
# [8] = molecular target: USP10 (UniProt Q14694)
# Sequence of USP10 (Q14694 whole entry): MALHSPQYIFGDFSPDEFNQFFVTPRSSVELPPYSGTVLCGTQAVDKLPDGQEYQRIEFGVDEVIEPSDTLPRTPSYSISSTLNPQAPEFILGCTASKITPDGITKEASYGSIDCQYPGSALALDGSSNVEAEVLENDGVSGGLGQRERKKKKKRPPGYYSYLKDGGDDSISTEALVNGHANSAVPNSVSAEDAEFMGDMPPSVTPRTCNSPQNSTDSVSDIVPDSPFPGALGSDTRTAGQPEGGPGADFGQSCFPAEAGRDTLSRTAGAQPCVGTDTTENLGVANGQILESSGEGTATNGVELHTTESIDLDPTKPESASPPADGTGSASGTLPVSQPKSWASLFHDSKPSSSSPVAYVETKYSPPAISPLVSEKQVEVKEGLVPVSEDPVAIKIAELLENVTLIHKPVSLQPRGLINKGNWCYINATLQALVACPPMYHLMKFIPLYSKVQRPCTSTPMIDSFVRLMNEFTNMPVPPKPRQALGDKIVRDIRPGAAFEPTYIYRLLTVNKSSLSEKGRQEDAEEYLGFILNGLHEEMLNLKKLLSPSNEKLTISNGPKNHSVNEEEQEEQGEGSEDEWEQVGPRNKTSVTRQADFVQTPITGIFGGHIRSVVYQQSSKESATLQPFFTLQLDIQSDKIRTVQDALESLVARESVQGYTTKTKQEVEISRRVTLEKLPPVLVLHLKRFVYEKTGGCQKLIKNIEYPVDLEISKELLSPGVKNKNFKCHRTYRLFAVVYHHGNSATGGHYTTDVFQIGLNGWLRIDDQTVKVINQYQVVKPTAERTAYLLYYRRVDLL
# How it was run: as §1
# [9] = molecular target: T6, USP15 (UniProt Q9Y4E8)
# T6 sequence (whole entry): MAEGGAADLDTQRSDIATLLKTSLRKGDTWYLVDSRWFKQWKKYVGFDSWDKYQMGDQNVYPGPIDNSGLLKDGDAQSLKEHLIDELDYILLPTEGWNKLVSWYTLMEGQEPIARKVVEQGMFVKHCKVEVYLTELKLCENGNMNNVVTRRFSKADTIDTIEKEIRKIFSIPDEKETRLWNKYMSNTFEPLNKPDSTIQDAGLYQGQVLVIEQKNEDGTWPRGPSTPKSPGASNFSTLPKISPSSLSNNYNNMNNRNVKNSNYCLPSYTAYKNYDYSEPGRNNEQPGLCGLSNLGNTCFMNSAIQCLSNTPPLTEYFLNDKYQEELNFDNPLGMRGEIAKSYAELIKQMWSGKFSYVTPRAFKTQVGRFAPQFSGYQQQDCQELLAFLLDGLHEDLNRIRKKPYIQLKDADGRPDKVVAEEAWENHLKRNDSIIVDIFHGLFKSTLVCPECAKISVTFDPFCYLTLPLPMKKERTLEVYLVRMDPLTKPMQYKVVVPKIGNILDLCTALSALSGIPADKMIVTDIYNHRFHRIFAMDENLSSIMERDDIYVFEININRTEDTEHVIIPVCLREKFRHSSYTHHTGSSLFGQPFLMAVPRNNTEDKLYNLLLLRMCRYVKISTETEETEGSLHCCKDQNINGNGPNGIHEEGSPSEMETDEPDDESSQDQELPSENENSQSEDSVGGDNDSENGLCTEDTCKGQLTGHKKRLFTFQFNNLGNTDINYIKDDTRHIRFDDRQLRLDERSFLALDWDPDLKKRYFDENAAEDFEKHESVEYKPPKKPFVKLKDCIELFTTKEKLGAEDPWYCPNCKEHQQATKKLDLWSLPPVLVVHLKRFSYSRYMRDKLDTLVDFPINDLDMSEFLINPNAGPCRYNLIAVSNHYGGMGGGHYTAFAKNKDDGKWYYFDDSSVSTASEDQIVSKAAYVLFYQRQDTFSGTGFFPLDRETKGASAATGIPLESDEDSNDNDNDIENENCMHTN
# How it was run: as §1
# [10] = molecular target: USP16 (UniProt Q9Y5T5)
# Sequence of USP16 (Q9Y5T5 whole entry, looked up): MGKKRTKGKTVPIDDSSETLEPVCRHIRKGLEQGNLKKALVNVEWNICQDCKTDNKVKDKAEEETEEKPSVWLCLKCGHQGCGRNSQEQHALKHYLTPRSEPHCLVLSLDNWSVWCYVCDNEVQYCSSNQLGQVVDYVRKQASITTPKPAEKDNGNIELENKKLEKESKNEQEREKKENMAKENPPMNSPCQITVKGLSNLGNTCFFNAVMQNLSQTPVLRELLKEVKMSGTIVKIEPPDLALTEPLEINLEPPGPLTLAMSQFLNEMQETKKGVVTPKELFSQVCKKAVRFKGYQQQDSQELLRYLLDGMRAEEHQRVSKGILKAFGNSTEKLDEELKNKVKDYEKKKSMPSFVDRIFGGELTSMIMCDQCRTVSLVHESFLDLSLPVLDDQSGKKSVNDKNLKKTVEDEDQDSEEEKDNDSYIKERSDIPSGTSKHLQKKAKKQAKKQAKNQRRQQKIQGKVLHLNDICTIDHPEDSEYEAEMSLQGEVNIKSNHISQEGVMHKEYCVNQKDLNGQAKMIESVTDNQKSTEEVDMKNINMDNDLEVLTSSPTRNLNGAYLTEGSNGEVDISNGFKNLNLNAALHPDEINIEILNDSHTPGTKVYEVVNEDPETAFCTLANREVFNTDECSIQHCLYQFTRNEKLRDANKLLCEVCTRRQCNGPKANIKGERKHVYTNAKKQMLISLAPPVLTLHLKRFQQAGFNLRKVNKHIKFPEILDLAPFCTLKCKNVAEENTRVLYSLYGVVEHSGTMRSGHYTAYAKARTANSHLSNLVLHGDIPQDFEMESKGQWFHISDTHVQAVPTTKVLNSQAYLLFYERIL
# How it was run: as §1
compound,measurement,setting,value
CC(NC(=O)CCl)c1noc(Cc2ccccc2)n1 (stereo not given),log2 ratio of Biotin-Ahx-Ub-VS probe labelling,[1],-0.409
same,log2 ratio of Biotin-Ahx-Ub-VS probe labelling,[2],-0.724
same,log2 ratio of Biotin-Ahx-Ub-VS probe labelling,[3],0.0633
same,log2 ratio of Biotin-Ahx-Ub-VS probe labelling,[4],-0.49
same,log2 ratio of Biotin-Ahx-Ub-VS probe labelling,[5],-1.97 (active)
same,log2 ratio of Biotin-Ahx-Ub-VS probe labelling,[6],-0.00714
same,log2 ratio of Biotin-Ahx-Ub-VS probe labelling,[7],-0.344
same,log2 ratio of Biotin-Ahx-Ub-VS probe labelling,[8],0.046
same,log2 ratio of Biotin-Ahx-Ub-VS probe labelling,[9],-0.331
same,log2 ratio of Biotin-Ahx-Ub-VS probe labelling,[10],-0.296
